The nature of assay [1]: NCI Yeast Anticancer Drug Screen. Data for the rad50 strain (AID 155).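 Note: 0% = growth of vehicle-only cultures of the same strain.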 To be noted: S. cerevisiae rad50 strain growth inhibition; at 50.0 µM; active compounds read high. The method in brief:
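Genetically altered yeast (DNA repair pathway); compound treatment; growth inhibition vs vehicle ctrl.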

A short description of assay [2]: NCI Yeast Anticancer Drug Screen. Data for the mec2-1 strain (AID 157). The following applies: S. cerevisiae mec2-1 strain, at 50.0 µM, active compounds read high. The method in brief:
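Strain: mec2-1 (DNA repair/cell cycle alteration). Compound exposure, then growth measured; inhibition expressed relative to vehicle.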

The nature of assay [3]: NCI Yeast Anticancer Drug Screen. Data for the sgs1 mgt1 strain (AID 161).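 Note: 0% = growth of cultures given vehicle only.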 The following applies: S. cerevisiae sgs1 mgt1 strain, at 50.0 µM, active compounds read high. Put shortly:
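Inhibition of yeast growth, normalised to vehicle-treated controls, is reported for a strain bearing genetic alterations in DNA damage repair.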

The nature of assay [4]: NCI Yeast Anticancer Drug Screen. Data for the cln2 rad14 strain (AID 165).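 Note: 0% = growth equal to vehicle treated cultures.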 To be noted: S. cerevisiae cln2 rad14 strain, at 50.0 µM, active compounds read high. The method in brief: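 Compounds are applied to the cln2 rad14 yeast strain, and growth is then compared with that of vehicle-treated cultures to give inhibition.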
Assay [5] can be described thus: NCI Yeast Anticancer Drug Screen. Data for the bub3 strain (AID 167). To be noted: S. cerevisiae bub3 mutant strain, at 50.0 µM, active compounds read high. Put shortly:
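Yeast carrying a defined mutation is treated with each compound, and growth is compared with that of vehicle-exposed cells to give inhibition.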

Assay [6] can be described thus: NCI Yeast Anticancer Drug Screen. Data for the mlh1 rad18 strain (AID 175). To be noted: S. cerevisiae mlh1 rad18 strain growth inhibition; at 50.0 µM; active compounds read high. Put shortly: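 Read-out is yeast growth inhibition, calculated against vehicle-only controls. The compound was applied to a strain engineered with DNA damage repair alterations.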

The structures appear in SMILES notation. Compounds without any hit were thinned out: in the full panel of roughly 79,000, 15% have a hit. A number with no mark means an inactive call. The source made the active and inactive calls. Cut-off read from the data, not from the text of the source: active = growth inhibition above about 70%; inactive = the rest.

In the case of `Cc1ccc2[nH]c3ccccc3c2c1`, the growth inhibition in assay [1] was 26.1%; in assay [2] it was 14.6%; in assay [3], 22.9%; in assay [4] it was -14.8%; in assay [5] it was 15%; in assay [6], 31.1%.
Take `O=C1C=Cc2ccccc2/C1=C/c1[nH]c(=O)[nH]c1O`: the growth inhibition is -21.1% in assay [1]; -1.35% in assay [2]; -9.7% in assay [3]; 3.2% in assay [4]; -3% in assay [5]; -5.3% in assay [6].
Turning to `O=C(Nc1cccc(Cl)c1)c1ccc(Cl)cc1Cl`, the growth inhibition is 1.95% in assay [1]; 5.85% in assay [2]; 2.2% in assay [3]; -48.5% in assay [4]; 20.6% in assay [5]; 0.1% in assay [6].
`C1C[S+]2CC[S+]1CC2`: the growth inhibition in assay [1] was 3.5%; in assay [2], 28.9%; in assay [3], 24.3%; in assay [4], -5.95%; in assay [5] it was 19.2%; in assay [6], 28.2%.
Turning to `CCC(C)c1c(N)n(S(=O)(=O)c2ccc(C)cc2)oc1=O` (configuration not stated), the growth inhibition in assay [1] is -25.2%; in assay [2] it was 6.8%; in assay [3] it was 6.4%; in assay [4], -25%; in assay [5], 16.6%; in assay [6], -3.45%.
With `COC(=O)c1ccccc1C(=O)c1c(C)cc(C)cc1C`, the growth inhibition in assay [1] was 13.8%; in assay [2], 28.2%; in assay [3], 34.1%; in assay [4], -64%; in assay [5], 46.9%; in assay [6] it was 50.3%.
In the case of `COC(=O)c1ccc([N+](=O)[O-])c(C)c1`, the growth inhibition in assay [1] was -33.2%; in assay [2], -30.9%; in assay [3], -50.2%; in assay [4], -9.9%; in assay [5] it was -25.1%; in assay [6], -27.6%.
Turning to `Cc1cccc2ccccc12`, the growth inhibition in assay [1] is -9.65%; in assay [2], -15.6%; in assay [3] it was 10.5%; in assay [4], 24.4%; in assay [5], -3.6%; in assay [6] it was 13.8%.
With `Cc1ccc(/C=N/NC(N)=S)s1`, the growth inhibition in assay [1] is 24.9%; in assay [2], 1.9%; in assay [3] it was 49.1%; in assay [4] it was -41.5%; in assay [5] it was -12.8%; in assay [6] it was 48.5%.
For `O=c1cc(C(F)(F)F)[nH]c(=S)[nH]1`, the growth inhibition was -21.9% in assay [1]; -5.05% in assay [2]; -15.8% in assay [3]; -20.9% in assay [4]; -24.8% in assay [5]; -26.2% in assay [6].
`CCN(Cc1ccc(Cl)c(Cl)c1)c1ccc2nc(N)nc(N)c2c1C`: the growth inhibition in assay [1] was 40%; in assay [2], 84.6% (active); in assay [3], 50.9%; in assay [4] it was 40.3%; in assay [5], 6.15%; in assay [6] it was 29.9%.
In the case of `COc1nc2ccccc2s1`, the growth inhibition is 18.6% in assay [1]; -15.2% in assay [2]; 13.1% in assay [3]; 10.9% in assay [4]; 1.5% in assay [5]; 22.4% in assay [6].
As to `NC(=S)N/N=C/c1ccc(Cl)cc1`, the growth inhibition in assay [1] was 47.5%; in assay [2] it was 23.8%; in assay [3], 41.5%; in assay [4], 13.4%; in assay [5] it was 22.9%; in assay [6], 46.9%.
In the case of `C1CCc2onc(-c3noc4c3CCCCC4)c2CC1`, the growth inhibition in assay [1] is -9.45%; in assay [2], -15.8%; in assay [3], -19.1%; in assay [4], -1.1%; in assay [5], -21.4%; in assay [6], 2.8%.
Take `C/C(O)=C(/C=N\C(=S)Nc1ccc(S(=O)(=O)Nc2nccs2)cc1)C(=O)Nc1ccccc1C`: the growth inhibition in assay [1] is -14.3%; in assay [2], 8.1%; in assay [3] it was 15.3%; in assay [4], 32.8%; in assay [5], 7.65%; in assay [6], -18.8%.
In the case of `CC(=O)OCC1CCC(COC(C)=O)CC1` (configuration not stated), the growth inhibition was 9.75% in assay [1]; -30.6% in assay [2]; -10.4% in assay [3]; -5.95% in assay [4]; 19.7% in assay [5]; -3.9% in assay [6].
For `CCOC(=O)c1c[nH][nH]c1=O`, the growth inhibition in assay [1] was -9.05%; in assay [2], -8.45%; in assay [3] it was -3.55%; in assay [4] it was -18.2%; in assay [5], 7.85%; in assay [6], 5.8%.
As for `O=C1NC(=O)C(c2ccccc2)O1` (configuration not stated), the growth inhibition in assay [1] was -3.9%; in assay [2], -12.1%; in assay [3] it was 1.15%; in assay [4] it was 14.7%; in assay [5], 18.8%; in assay [6], 10.8%.
With `O=c1n(CC2CO2)c(=O)n(CC2CO2)n1CC1CO1` (configuration not stated), the growth inhibition in assay [1] is 16.9%; in assay [2], -5.75%; in assay [3], 1.05%; in assay [4] it was 8.35%; in assay [5] it was -26.7%; in assay [6], -8.8%.
For the compound `COc1cc(C(=O)N2CCN(c3ccccc3)CC2)c2ccccc2n1`, the growth inhibition in assay [1] is -3.8%; in assay [2], 3.8%; in assay [3] it was 10.7%; in assay [4], 18.5%; in assay [5], 9.2%; in assay [6], 3.1%.
Regarding `Cc1cccc(-[n+]2noc(N)n2)c1`, the growth inhibition in assay [1] was 29.1%; in assay [2], 22.2%; in assay [3], 2.25%; in assay [4] it was -3.35%; in assay [5], 1.95%; in assay [6] it was 40.6%.
For `CC(=O)CSc1ncnc2nc[nH]c12`, the growth inhibition in assay [1] is 0.1%; in assay [2] it was 2.8%; in assay [3] it was -0.5%; in assay [4], -5.5%; in assay [5], 5.85%; in assay [6], -5.3%.

Values taken from PubChem BioAssay (NCI).
